From ChEMBL document CHEMBL1961873, “Compounds: GSK PKIS; Assays: Nanosyn kinase panel” (2012)

target: T1, Serine/threonine-protein kinase Chk1 (Homo sapiens) (UniProt O14757); conditions: at 1 µM;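 further: mean inhibition of CHEK1, part of the GSK PKIS profiling set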
T1 sequence (whole entry): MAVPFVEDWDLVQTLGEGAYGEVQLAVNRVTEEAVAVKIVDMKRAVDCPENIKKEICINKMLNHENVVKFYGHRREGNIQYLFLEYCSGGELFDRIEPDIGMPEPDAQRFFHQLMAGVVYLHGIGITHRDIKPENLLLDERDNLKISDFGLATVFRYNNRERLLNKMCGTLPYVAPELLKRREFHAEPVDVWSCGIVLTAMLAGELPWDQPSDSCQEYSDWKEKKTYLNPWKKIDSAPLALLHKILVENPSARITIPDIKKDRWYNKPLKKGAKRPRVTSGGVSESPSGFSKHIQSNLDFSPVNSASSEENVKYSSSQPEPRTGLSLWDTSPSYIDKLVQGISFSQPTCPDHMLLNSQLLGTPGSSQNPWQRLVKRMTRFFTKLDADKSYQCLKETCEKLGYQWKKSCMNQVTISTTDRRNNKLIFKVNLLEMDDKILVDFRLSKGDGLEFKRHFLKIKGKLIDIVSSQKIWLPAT

**Q.** How did the inhibition turn out when `COc1cc2ncn(-c3cc(OCCc4ccccc4)c(C(N)=O)s3)c2cc1OC` was run?
**A.** 7.39%

**Q.** With `NS(=O)(=O)c1ccc(N/N=C2\C(=O)Nc3ccc(C(=O)NCCCn4ccnc4)cc32)cc1` as the compound, how does the inhibition read?
**A.** 19.3%

**Q.** With `C/C(Nc1ccc(S(N)(=O)=O)cc1)=C1/C(=O)Nc2ccccc21` as the compound, how does the inhibition read?
**A.** 10.1%

**Q.** For `O=C1Nc2ccc(I)cc2C1=Cc1cc(Br)c(O)c(Br)c1`, which inhibition is on record?
**A.** -0.68%

**Q.** With `CN(c1ccc(NC(=O)Nc2c(Cl)cccc2Cl)cc1)c1ccnc(Nc2cccc(CS(C)(=O)=O)c2)n1` as the compound, how does the inhibition read?
**A.** 4.63%

**Q.** For `CN(C)CCOc1ccc(-c2cc(-c3ccc4c(c3)CCC4=NO)c(-c3ccncc3)o2)cc1`, which inhibition is on record?
**A.** -2.8%

**Q.** `Cc1ccc(C(=O)NC2CCC2)cc1-c1ccc(C(=O)NCC2CC2)cc1` was tested. Which inhibition did it give?
**A.** 2.39%

**Q.** `COc1ccc(-c2ccc3c(NC(=O)C4CC4)n[nH]c3n2)cc1` was tested. Which inhibition did it give?
**A.** 1.88%

**Q.** With `COc1ccc2ncn(-c3cc(O[C@H](C)c4ccccc4Cl)c(C(N)=O)s3)c2c1` as the compound, how does the inhibition read?
**A.** 0.19%

**Q.** How did the inhibition turn out when `NS(=O)(=O)c1ccc(Nc2cc(-c3ccc(O)c(F)c3)n[nH]2)cc1` was run?
**A.** 8.18%

**Q.** For `COc1ccc(C2=C(N3CCc4ccccc43)C(=O)NC2=O)cc1`, which inhibition is on record?
**A.** 3.47%

**Q.** For `COc1cc2ncn(-c3cc(OCc4cccs4)c(C(N)=O)s3)c2cc1OC`, which inhibition is on record?
**A.** 3.75%

**Q.** With `O=C(Nc1n[nH]c2nc(-c3ccc(O)cc3)c(Br)cc12)C1CC1` as the compound, how does the inhibition read?
**A.** 16.8%

**Q.** How did the inhibition turn out when `COc1cc(Nc2ncc3c(C)nc(-c4cccc(Oc5ccccc5)c4)n3n2)cc(OC)c1OC` was run?
**A.** 10.2%

**Q.** With `COc1cccc(/C=N/Nc2ncnc3c2cnn3-c2cccc(OC)c2)c1` as the compound, how does the inhibition read?
**A.** -1.62%

**Q.** Which inhibition does the source give for `COc1cc(Nc2ncc(-c3ccccc3)o2)cc(OC)c1OC` here?
**A.** 5.64%

**Q.** Which inhibition does the source give for `COc1cc(N2CCN(C(C)C)CC2)ccc1Nc1nc(Nc2ccc(F)cc2C(=O)NC[C@@H](O)CO)c2cc[nH]c2n1` here?
**A.** 6.24%

**Q.** Which inhibition does the source give for `CS(=O)(=O)CCNCc1cc(-c2cc3c(Nc4ccc(OCc5cccc(F)c5)c(Cl)c4)ncnc3s2)cs1` here?
**A.** 4.23%

**Q.** How did the inhibition turn out when `O=C(Nc1n[nH]c2cc(-c3ccccc3)ccc12)C1CC1` was run?
**A.** 5.48%

**Q.** `CNC(=O)c1cncc(/C=C/c2c(C)cccc2C)c1` was tested. Which inhibition did it give?
**A.** 0.19%

**Q.** Which inhibition does the source give for `NC(=O)Cc1ccccc1Oc1nccc(-c2c(-c3ccc(F)cc3)ncn2C2CCNCC2)n1` here?
**A.** 5.68%

**Q.** `COc1ccc2cc(-c3c(-c4ccncc4)nc(-c4ccc([S+](C)[O-])cc4C)n3C)ccc2c1` (stereo not drawn) was tested. Which inhibition did it give?
**A.** -9.96%

**Q.** For `COc1ccc2cc(-c3c(-c4ccncc4)nc(-c4ccc(S(C)(=O)=O)cc4C)n3C)ccc2c1`, which inhibition is on record?
**A.** -3.07%

**Q.** Which inhibition does the source give for `COc1cc2ncn(-c3cc(OCc4ccccc4C(F)(F)F)c(C(C)=O)s3)c2cc1OC` here?
**A.** 4.57%

**Q.** For `NC(=O)c1cc(-c2ccncc2)cc(-c2ccccc2)c1N`, which inhibition is on record?
**A.** -2.65%

**Q.** How did the inhibition turn out when `CN(C)c1ccc2c(c1)/C(=C/Nc1ccc(S(N)(=O)=O)cc1)C(=O)N2` was run?
**A.** 34.9%

**Q.** Which inhibition does the source give for `CCC(=O)Nc1ccc(C)c(-c2ccc(C(=O)NCC3CC3)cc2)c1` here?
**A.** -0.8%

**Q.** Which inhibition does the source give for `Fc1ccc(-c2c(-c3ccncc3)nc3n2CCS3)cc1` here?
**A.** 2.88%

**Q.** With `CN1CCN(CCCNc2nc3ccc(Oc4ccc(NC(=O)Nc5cc(C(F)(F)F)ccc5F)cc4)cc3[nH]2)CC1` as the compound, how does the inhibition read?
**A.** 0.8%

**Q.** With `c1ccc(-c2n[nH]cc2-c2ccnc(-c3ccc(OCCN4CCOCC4)cc3)c2)nc1` as the compound, how does the inhibition read?
**A.** -1.98%

**Q.** `Fc1ccc(-c2nc3n(c2-c2ccncc2)CCS3)cc1` was tested. Which inhibition did it give?
**A.** 3.69%

**Q.** How did the inhibition turn out when `Fc1ccc(-c2ncn(CCCN3CCOCC3)c2-c2ccncc2)cc1` was run?
**A.** -1.19%

**Q.** For `O=C(Nc1ccc(Oc2ccc3[nH]c(NC(=O)c4ccccc4)nc3c2)cc1)Nc1cc(C(F)(F)F)ccc1F`, which inhibition is on record?
**A.** 5.63%

**Q.** Which inhibition does the source give for `Cc1nnc(-c2ccc(C)c(-c3ccc(C(=O)NCc4ccc(Cl)cc4)cc3)c2)o1` here?
**A.** 2.22%

target: Serine/threonine-protein kinase Chk2 (Homo sapiens) (UniProt O96017); conditions: at 0.1 µM
Sequence (O96017 whole entry): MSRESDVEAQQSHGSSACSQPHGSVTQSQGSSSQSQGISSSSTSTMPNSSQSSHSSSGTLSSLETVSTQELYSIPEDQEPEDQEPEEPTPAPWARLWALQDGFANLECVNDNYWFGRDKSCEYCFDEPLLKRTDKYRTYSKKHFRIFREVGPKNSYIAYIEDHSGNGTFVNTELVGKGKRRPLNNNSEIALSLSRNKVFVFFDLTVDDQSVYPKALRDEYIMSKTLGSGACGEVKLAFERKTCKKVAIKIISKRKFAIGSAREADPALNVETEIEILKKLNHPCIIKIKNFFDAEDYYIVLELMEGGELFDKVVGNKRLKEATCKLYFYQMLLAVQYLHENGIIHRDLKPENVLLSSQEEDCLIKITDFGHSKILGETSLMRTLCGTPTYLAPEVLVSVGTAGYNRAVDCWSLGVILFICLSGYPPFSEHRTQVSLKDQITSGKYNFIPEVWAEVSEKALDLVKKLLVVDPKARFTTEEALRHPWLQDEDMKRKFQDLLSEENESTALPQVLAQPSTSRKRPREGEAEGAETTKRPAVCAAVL

**Q.** How did the inhibition turn out when `COc1cc2ncn(-c3cc(OCCc4ccccc4)c(C(N)=O)s3)c2cc1OC` was run?
**A.** 1.58%

**Q.** Which inhibition does the source give for `NS(=O)(=O)c1ccc(N/N=C2\C(=O)Nc3ccc(C(=O)NCCCn4ccnc4)cc32)cc1` here?
**A.** 10.6%

**Q.** `C/C(Nc1ccc(S(N)(=O)=O)cc1)=C1/C(=O)Nc2ccccc21` was tested. Which inhibition did it give?
**A.** -0.44%

**Q.** `O=C1Nc2ccc(I)cc2C1=Cc1cc(Br)c(O)c(Br)c1` was tested. Which inhibition did it give?
**A.** 4.44%

**Q.** Which inhibition does the source give for `CN(c1ccc(NC(=O)Nc2c(Cl)cccc2Cl)cc1)c1ccnc(Nc2cccc(CS(C)(=O)=O)c2)n1` here?
**A.** 10.1%

**Q.** For `CN(C)CCOc1ccc(-c2cc(-c3ccc4c(c3)CCC4=NO)c(-c3ccncc3)o2)cc1`, which inhibition is on record?
**A.** -1.13%

**Q.** Which inhibition does the source give for `Cc1ccc(C(=O)NC2CCC2)cc1-c1ccc(C(=O)NCC2CC2)cc1` here?
**A.** 1.83%

**Q.** With `COc1ccc(-c2ccc3c(NC(=O)C4CC4)n[nH]c3n2)cc1` as the compound, how does the inhibition read?
**A.** 0.78%

**Q.** Which inhibition does the source give for `COc1ccc2ncn(-c3cc(O[C@H](C)c4ccccc4Cl)c(C(N)=O)s3)c2c1` here?
**A.** 2.58%

**Q.** For `NS(=O)(=O)c1ccc(Nc2cc(-c3ccc(O)c(F)c3)n[nH]2)cc1`, which inhibition is on record?
**A.** -1.68%

**Q.** With `COc1ccc(C2=C(N3CCc4ccccc43)C(=O)NC2=O)cc1` as the compound, how does the inhibition read?
**A.** 3.04%

**Q.** Which inhibition does the source give for `COc1cc2ncn(-c3cc(OCc4cccs4)c(C(N)=O)s3)c2cc1OC` here?
**A.** 2.01%

**Q.** With `O=C(Nc1n[nH]c2nc(-c3ccc(O)cc3)c(Br)cc12)C1CC1` as the compound, how does the inhibition read?
**A.** 2.09%

**Q.** Which inhibition does the source give for `COc1cc(Nc2ncc3c(C)nc(-c4cccc(Oc5ccccc5)c4)n3n2)cc(OC)c1OC` here?
**A.** 7.97%

**Q.** Which inhibition does the source give for `COc1cccc(/C=N/Nc2ncnc3c2cnn3-c2cccc(OC)c2)c1` here?
**A.** 3.83%

**Q.** For `COc1cc(Nc2ncc(-c3ccccc3)o2)cc(OC)c1OC`, which inhibition is on record?
**A.** -3.16%

**Q.** How did the inhibition turn out when `COc1cc(N2CCN(C(C)C)CC2)ccc1Nc1nc(Nc2ccc(F)cc2C(=O)NC[C@@H](O)CO)c2cc[nH]c2n1` was run?
**A.** 17.2%

**Q.** How did the inhibition turn out when `CS(=O)(=O)CCNCc1cc(-c2cc3c(Nc4ccc(OCc5cccc(F)c5)c(Cl)c4)ncnc3s2)cs1` was run?
**A.** 4.96%

**Q.** `O=C(Nc1n[nH]c2cc(-c3ccccc3)ccc12)C1CC1` was tested. Which inhibition did it give?
**A.** 2.81%

**Q.** `CNC(=O)c1cncc(/C=C/c2c(C)cccc2C)c1` was tested. Which inhibition did it give?
**A.** -0.74%

**Q.** With `NC(=O)Cc1ccccc1Oc1nccc(-c2c(-c3ccc(F)cc3)ncn2C2CCNCC2)n1` as the compound, how does the inhibition read?
**A.** 4.2%

**Q.** Which inhibition does the source give for `COc1ccc2cc(-c3c(-c4ccncc4)nc(-c4ccc([S+](C)[O-])cc4C)n3C)ccc2c1` (stereo not drawn) here?
**A.** -6.42%

**Q.** For `COc1ccc2cc(-c3c(-c4ccncc4)nc(-c4ccc(S(C)(=O)=O)cc4C)n3C)ccc2c1`, which inhibition is on record?
**A.** -2.23%

**Q.** For `COc1cc2ncn(-c3cc(OCc4ccccc4C(F)(F)F)c(C(C)=O)s3)c2cc1OC`, which inhibition is on record?
**A.** 1.3%

**Q.** For `NC(=O)c1cc(-c2ccncc2)cc(-c2ccccc2)c1N`, which inhibition is on record?
**A.** -1.34%

**Q.** Which inhibition does the source give for `CN(C)c1ccc2c(c1)/C(=C/Nc1ccc(S(N)(=O)=O)cc1)C(=O)N2` here?
**A.** 1.42%

**Q.** How did the inhibition turn out when `CCC(=O)Nc1ccc(C)c(-c2ccc(C(=O)NCC3CC3)cc2)c1` was run?
**A.** 3.52%

**Q.** `Fc1ccc(-c2c(-c3ccncc3)nc3n2CCS3)cc1` was tested. Which inhibition did it give?
**A.** 1.49%

**Q.** Which inhibition does the source give for `CN1CCN(CCCNc2nc3ccc(Oc4ccc(NC(=O)Nc5cc(C(F)(F)F)ccc5F)cc4)cc3[nH]2)CC1` here?
**A.** 1.31%

**Q.** Which inhibition does the source give for `c1ccc(-c2n[nH]cc2-c2ccnc(-c3ccc(OCCN4CCOCC4)cc3)c2)nc1` here?
**A.** 3.21%

**Q.** `Fc1ccc(-c2nc3n(c2-c2ccncc2)CCS3)cc1` was tested. Which inhibition did it give?
**A.** 2.74%

**Q.** How did the inhibition turn out when `Fc1ccc(-c2ncn(CCCN3CCOCC3)c2-c2ccncc2)cc1` was run?
**A.** -0.55%

**Q.** Which inhibition does the source give for `O=C(Nc1ccc(Oc2ccc3[nH]c(NC(=O)c4ccccc4)nc3c2)cc1)Nc1cc(C(F)(F)F)ccc1F` here?
**A.** 1.47%

**Q.** How did the inhibition turn out when `Cc1nnc(-c2ccc(C)c(-c3ccc(C(=O)NCc4ccc(Cl)cc4)cc3)c2)o1` was run?
**A.** 1.43%
